Data reported in PubChem BioAssay (NCI).
This is part of a sample that, as a whole, favours compounds with a hit. Of some 83,000 tested, about 20% had one in any assay.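 48-hour exposure, single concentration, 96-well plates; percent growth endpoint where 0 means no net growth. Active: below 10.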 Active and inactive are the calls of the source.

Columns and labels:
Assay in all cases: NCI-60 one-dose screen, 48 h (100 = growth as untreated, 0 = no growth, -100 = all killed)
DU-145 prostate = conditions: 10 µM unless noted
K-562 leukemia = conditions: 10 µM unless noted
MALME-3M melanoma = conditions: 10 µM unless noted
MDA-MB-231 breast = conditions: 10 µM unless noted
RXF 393 renal = conditions: 10 µM unless noted
SF-268 CNS = conditions: 10 µM unless noted
SF-295 CNS = conditions: 10 µM unless noted
SF-539 CNS = conditions: 10 µM unless noted
UACC-257 melanoma = conditions: 10 µM
M14 melanoma = conditions: 10 µM unless noted
HCT-15 colon = conditions: 10 µM unless noted
HT29 colon = conditions: 10 µM unless noted
SNB-75 CNS = conditions: 10 µM unless noted
SNB-19 CNS = conditions: 10 µM unless noted
U251 CNS = conditions: 10 µM unless noted
PC-3 prostate = conditions: 10 µM unless noted
SK-MEL-5 melanoma = conditions: 10 µM unless noted
UACC-62 melanoma = conditions: 10 µM unless noted
SK-MEL-28 melanoma = conditions: 10 µM unless noted
LOX IMVI melanoma = conditions: 10 µM unless noted

Measured: growth

Cc1nn(-c2ccc(Cl)cc2)c(=O)n1CCOc1ccccc1Cl
inactive: DU-145 prostate 110% | K-562 leukemia 96.8% | MALME-3M melanoma 103% | MDA-MB-231 breast 89.6% | RXF 393 renal 115% | SF-268 CNS 106% | SF-295 CNS 72.3% | SF-539 CNS 108% | UACC-257 melanoma 105% | M14 melanoma 98.8% | HCT-15 colon 110% | HT29 colon 95.9% | SNB-75 CNS 70.6% | SNB-19 CNS 115% | U251 CNS 101% | PC-3 prostate 88.5% | SK-MEL-5 melanoma 105% | UACC-62 melanoma 101% | SK-MEL-28 melanoma 96.6%

Nc1c(C(=O)Nc2ccccc2)sc2nc3c(cc12)CCCCC3
active: DU-145 prostate 4.69% | MALME-3M melanoma -5.3% | RXF 393 renal -5.96% | SF-295 CNS -4.71% | SF-539 CNS 7.96% | M14 melanoma 6.74% | HT29 colon -15.5% | SNB-75 CNS -6.57% | PC-3 prostate 9.02% | UACC-62 melanoma 5.45%
inactive: K-562 leukemia 14.8% | MDA-MB-231 breast 22.2% | SF-268 CNS 30.5% | UACC-257 melanoma 41.5% | HCT-15 colon 20.1% | SNB-19 CNS 22.1% | U251 CNS 13.8% | SK-MEL-5 melanoma 11.3% | SK-MEL-28 melanoma 36.6%

COC1=CC(c2ccc[nH]2)=N/C1=C\c1[nH]c(C)c(CCCn2cc(CCCCCCCCC[C@@H]3Cc4cc(O)ccc4C4CC[C@]5(C)[C@@H](O)CC[C@H]5C43)nn2)c1C (stereo partly specified)
inactive: DU-145 prostate 33.3% | K-562 leukemia 28% | MALME-3M melanoma 137% | RXF 393 renal 28.1% | SF-268 CNS 58.2% | SF-295 CNS 65.2% | SF-539 CNS 59.1% | UACC-257 melanoma 98.5% | M14 melanoma 74% | HCT-15 colon 35% | HT29 colon 23.6% | SNB-75 CNS 88.8% | SNB-19 CNS 77.7% | U251 CNS 44.1% | SK-MEL-5 melanoma 35.5% | UACC-62 melanoma 12.9% | LOX IMVI melanoma 13.4% | SK-MEL-28 melanoma 75.9%
active: MDA-MB-231 breast -12.8%

Cc1ccc(Cn2c(-c3nonc3N)nc3ccccc32)cc1
inactive: DU-145 prostate 100% | K-562 leukemia 12.9% | MALME-3M melanoma 81.6% | MDA-MB-231 breast 83.5% | RXF 393 renal 82.1% | SF-268 CNS 81.5% | SF-295 CNS 82.3% | SF-539 CNS 80.4% | UACC-257 melanoma 89.6% | M14 melanoma 66.4% | HCT-15 colon 50.5% | HT29 colon 46.3% | SNB-75 CNS 57.4% | SNB-19 CNS 91% | U251 CNS 77.5% | PC-3 prostate 72.2% | SK-MEL-5 melanoma 76.2% | UACC-62 melanoma 77.7% | SK-MEL-28 melanoma 90%

O=C(CN1CCN(c2cc3c(cc2F)c(=O)c(C(=O)O)cn3C2CC2)CC1)Nc1ccc(C(=O)/C=C/c2ccc(Cl)cc2)cc1
inactive: DU-145 prostate 120% | K-562 leukemia 104% | MALME-3M melanoma 100% | MDA-MB-231 breast 115% | RXF 393 renal 94.1% | SF-268 CNS 121% | SF-295 CNS 82.1% | SF-539 CNS 99.5% | UACC-257 melanoma 103% | M14 melanoma 96.3% | HCT-15 colon 111% | HT29 colon 106% | SNB-75 CNS 84.8% | SNB-19 CNS 92.9% | U251 CNS 99% | PC-3 prostate 91.7% | SK-MEL-5 melanoma 96.8% | UACC-62 melanoma 93.1% | LOX IMVI melanoma 78.9% | SK-MEL-28 melanoma 96.5%

COc1cc2nc(N3CCC[C@@H](NC4=CC(=O)c5ccccc5C4=O)C3)nc(N)c2cc1OC
inactive: MALME-3M melanoma 94.8% | UACC-257 melanoma 95.3% | M14 melanoma 96.3% | SK-MEL-5 melanoma 94% | UACC-62 melanoma 87.8% | SK-MEL-28 melanoma 109%
active: DU-145 prostate -53.8% | K-562 leukemia -47.1% | MDA-MB-231 breast -71.2% | RXF 393 renal -76.3% | SF-268 CNS -47.4% | SF-295 CNS -89% | SF-539 CNS -99.9% | HCT-15 colon -67.2% | HT29 colon -59.8% | SNB-75 CNS -92.3% | SNB-19 CNS -49.7% | U251 CNS -89.3% | LOX IMVI melanoma -65.3%

Cc1cccc(NC(=O)c2sc3nc4c(cc3c2N)CCC4)c1C
inactive: DU-145 prostate 10.6% | K-562 leukemia 13.8% | MALME-3M melanoma 45.5% | MDA-MB-231 breast 30.6% | SF-268 CNS 35.1% | UACC-257 melanoma 54.8% | M14 melanoma 19.1% | HCT-15 colon 20.1% | SNB-75 CNS 13.9% | SNB-19 CNS 38% | U251 CNS 16.6% | PC-3 prostate 11.2% | SK-MEL-5 melanoma 24.4% | UACC-62 melanoma 28.7% | LOX IMVI melanoma 24.5% | SK-MEL-28 melanoma 57.8%
active: RXF 393 renal -4.81% | SF-295 CNS 4.77% | SF-539 CNS 1.33% | HT29 colon 1.41%

O=C1Nc2ccc(Br)cc2C1=N/C=c1\[nH]c(=O)/c(=C/c2ccc(Cl)cc2)s1
inactive: DU-145 prostate 102% | K-562 leukemia 81% | MALME-3M melanoma 93.6% | MDA-MB-231 breast 88.6% | RXF 393 renal 94.9% | SF-268 CNS 95.2% | SF-295 CNS 96.5% | SF-539 CNS 90.7% | UACC-257 melanoma 95.7% | M14 melanoma 101% | HCT-15 colon 90.3% | HT29 colon 97.9% | SNB-75 CNS 93.9% | SNB-19 CNS 94% | U251 CNS 83.7% | SK-MEL-5 melanoma 99.1% | UACC-62 melanoma 91.2% | LOX IMVI melanoma 103% | SK-MEL-28 melanoma 105%

COc1cc(C2C=C(C)N=C3SC=C(C)N32)cc(OC)c1OC (stereo unspecified)
inactive: SNB-75 CNS 24.6% | SNB-19 CNS 33.5%
active: DU-145 prostate -26.7% | K-562 leukemia 2.16% | MALME-3M melanoma -54% | MDA-MB-231 breast -23.5% | RXF 393 renal -89.7% | SF-268 CNS -16.9% | SF-295 CNS -1.7% | SF-539 CNS -40.4% | UACC-257 melanoma -38.9% | M14 melanoma -52.5% | HCT-15 colon -20.4% | HT29 colon -37.2% | U251 CNS -75.6% | PC-3 prostate -17.6% | SK-MEL-5 melanoma -97.5% | UACC-62 melanoma -61.3% | SK-MEL-28 melanoma -75.5%

Nc1c(C(=O)Nc2cccc(C(F)(F)F)c2)sc2nc3c(cc12)CCCCCC3
inactive: DU-145 prostate 20.8% | K-562 leukemia 17% | SF-268 CNS 12.7% | M14 melanoma 47.1% | HCT-15 colon 19.3% | SNB-19 CNS 25.9% | PC-3 prostate 52.4% | SK-MEL-5 melanoma 25.8% | UACC-62 melanoma 23.9% | LOX IMVI melanoma 21.5% | SK-MEL-28 melanoma 10.4%
active: MALME-3M melanoma -20.6% | MDA-MB-231 breast -12.9% | RXF 393 renal -49.1% | SF-295 CNS 2.51% | SF-539 CNS -86.9% | UACC-257 melanoma 7.85% | HT29 colon 0.128% | U251 CNS -18.4%

O=C(Nc1cccc(Cl)c1)c1cc([N+](=O)[O-])ccc1O
inactive: DU-145 prostate 73.2% | K-562 leukemia 27.7% | MALME-3M melanoma 22% | MDA-MB-231 breast 38% | RXF 393 renal 46.2% | SF-268 CNS 65% | SF-295 CNS 58.8% | SF-539 CNS 32.2% | M14 melanoma 54.9% | HCT-15 colon 61.7% | HT29 colon 49.8% | SNB-75 CNS 67.8% | SNB-19 CNS 53.3% | U251 CNS 47.5% | PC-3 prostate 35.4% | SK-MEL-5 melanoma 16.7% | UACC-62 melanoma 18% | LOX IMVI melanoma 34% | SK-MEL-28 melanoma 28.6%

Clc1cccc(Cl)c1Cn1c(-c2cncs2)nc2ccccc21
inactive: DU-145 prostate 110% | K-562 leukemia 35.3% | MALME-3M melanoma 81% | MDA-MB-231 breast 82.5% | RXF 393 renal 95% | SF-268 CNS 98.2% | SF-295 CNS 65.4% | SF-539 CNS 96.8% | UACC-257 melanoma 76.6% | M14 melanoma 89.5% | HCT-15 colon 79.5% | HT29 colon 91.5% | SNB-75 CNS 83.1% | SNB-19 CNS 97.8% | PC-3 prostate 62.2% | SK-MEL-5 melanoma 58.9% | UACC-62 melanoma 61.2% | LOX IMVI melanoma 85% | SK-MEL-28 melanoma 105%

CCCOC(=O)C1(O)CCCC1
inactive: DU-145 prostate 123% | K-562 leukemia 110% | MALME-3M melanoma 96.3% | MDA-MB-231 breast 112% | RXF 393 renal 103% | SF-268 CNS 121% | SF-295 CNS 105% | SF-539 CNS 88.1% | UACC-257 melanoma 103% | M14 melanoma 107% | HCT-15 colon 93.9% | HT29 colon 96.3% | SNB-19 CNS 108% | U251 CNS 104% | PC-3 prostate 96.9% | SK-MEL-5 melanoma 99.4% | UACC-62 melanoma 105% | LOX IMVI melanoma 108% | SK-MEL-28 melanoma 99.2%

O=C(CCC(=O)OC1CCCC1)OC1CCCC1
inactive: DU-145 prostate 102% | K-562 leukemia 96% | MALME-3M melanoma 102% | MDA-MB-231 breast 105% | RXF 393 renal 97.6% | SF-268 CNS 99.7% | SF-295 CNS 99.3% | SF-539 CNS 87.8% | UACC-257 melanoma 85.4% | M14 melanoma 112% | HCT-15 colon 93.6% | HT29 colon 98.3% | SNB-19 CNS 96.6% | U251 CNS 92.2% | PC-3 prostate 93.8% | SK-MEL-5 melanoma 99.3% | UACC-62 melanoma 103% | LOX IMVI melanoma 105% | SK-MEL-28 melanoma 99.3%

COc1ccc(-c2nc3sccn3c2-c2ccnc(NCCCNS(=O)(=O)c3ccc(F)cc3)n2)cc1
active: HCT-15 colon 2.92% | SK-MEL-5 melanoma -59.6% | UACC-62 melanoma -34.4% | LOX IMVI melanoma 6.15%
inactive: DU-145 prostate 10.9% | K-562 leukemia 14.2% | MALME-3M melanoma 12.7% | MDA-MB-231 breast 43.2% | RXF 393 renal 52.9% | SF-268 CNS 17.2% | SF-295 CNS 12.9% | SF-539 CNS 28.4% | UACC-257 melanoma 26.1% | M14 melanoma 12.4% | HT29 colon 20% | SNB-75 CNS 40.4% | SNB-19 CNS 42.6% | PC-3 prostate 21.1% | SK-MEL-28 melanoma 11.5%

COc1cc2nc(Cl)nc(NCCO)c2cc1OC
inactive: DU-145 prostate 112% | K-562 leukemia 105% | MALME-3M melanoma 94.4% | MDA-MB-231 breast 109% | RXF 393 renal 107% | SF-268 CNS 110% | SF-295 CNS 103% | SF-539 CNS 96.1% | UACC-257 melanoma 98.6% | M14 melanoma 110% | HCT-15 colon 99% | HT29 colon 110% | SNB-19 CNS 104% | U251 CNS 96.5% | PC-3 prostate 93.4% | SK-MEL-5 melanoma 102% | UACC-62 melanoma 108% | LOX IMVI melanoma 97.7% | SK-MEL-28 melanoma 112%
